Consider 20 compounds from PubChem BioAssay (EPA / NIEHS).

The structures appear in SMILES notation. Results filed as inconclusive are left out. Calls of active or inactive are those of the source. Rule for the calls: active = hit-call score of the fitted dose curve at least 0.9, where 1 is the maximum; inconclusive = response in the unintended direction; inactive = score below 0.9.

Experiment [1] in a line: ATG_XTT_Cytotoxicity: Cytotoxicity Assessment in the Attagene TRANS-FACTORIAL HepG2 Assay (AID 2283584).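 For AC50: XTT signal for cell number as viability in transfected HepG2 cells; cells exposed to compound for 24 h before reading; active means loss of viability signal versus DMSO baseline.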 In a few lines: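 Transfect HepG2 with GAL4-UAS reporter units, dose compound, incubate 24 h, then measure viable cell number by XTT. Fit concentration response against DMSO baseline.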
Experiment [2] can be described thus: TOX21_p53_BLA_p2_viability: Viability Assessment in the Tox21 HCT-116 p53 Agonism Beta-lactamase Assay, Phase 2 (AID 2283591).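 Note: actives lower the ATP signal meaning cytotoxicity.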 Summed up: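 Cytotoxicity readout: CellTiter-Glo ATP luminescence, 30 min at room temperature, after the beta-lactamase read. Cells were HCT116 exposed 16 h at 37C to compounds pin-transferred at 217-fold dilution from DMSO stocks.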

In experiment [3] the target is Cellular tumor antigen p53 (Homo sapiens) (UniProt P04637). In words: TOX21_p53_BLA_p2_ratio: Tox21 HCT-116 p53 Agonism Beta-lactamase Assay, Ratio, Phase 2 (AID 2283592). In a few lines:
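An inducible beta-lactamase reporter in HCT116 cells signals p53 pathway activation. After 16 h chemical exposure at 37C, cells load CCF4-AM substrate for 2 h at room temperature; activity is the cleaved/uncleaved emission ratio relative to DMSO.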

A short description of experiment [4]: TOX21_p53_BLA_p3_viability: Viability Assessment in the Tox21 HCT-116 p53 Agonism Beta-lactamase Assay, Phase 3 (AID 2283593).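 Note: cells exposed to compound for 16 h before reading.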 In a few lines: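 Cellular ATP was quantified by CellTiter-Glo luminescence, read after 30 min at room temperature. Beforehand, HCT116 cells (4000/well) received compound 5 h post-seeding, 217-fold diluted from DMSO, then incubated 16 h at 37C.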

Experiment [5] deals with Cellular tumor antigen p53 (Homo sapiens) (UniProt P04637). In words: TOX21_p53_BLA_p3_ratio: Tox21 HCT-116 p53 Agonism Beta-lactamase Assay, Ratio, Phase 3 (AID 2283596). In a few lines: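 HCT116 p53-bla cells (4000/well) given compound in DMSO (217-fold dilution) after 5 h, incubated 16 h at 37C. CCF4-AM substrate 2 h at room temperature; 460/530 nm emission ratio, gain fitted against DMSO.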

Experiment [6] can be described thus: TOX21_p53_BLA_p4_viability: Viability Assessment in the Tox21 HCT-116 p53 Agonism Beta-lactamase Assay, Phase 4 (AID 2283597).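 Note: hits lower the luminescence signal meaning cytotoxicity.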 In a few lines:
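Compound exposure of HCT116 cells lasts 16 h at 37C, 5% CO2, with DMSO stocks diluted 217-fold. Cellular ATP is then quantified by CellTiter-Glo luminescence after 30 min at room temperature.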

For experiment [7], the target named is Cellular tumor antigen p53 (Homo sapiens) (UniProt P04637). Briefly: TOX21_p53_BLA_p5_ratio: Tox21 HCT-116 p53 Agonism Beta-lactamase Assay, Ratio, Phase 5 (AID 2283599). Summed up:
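Beta-lactamase reporter ratio (blue 460 nm over green 530 nm, 405 nm excitation) after 2 h CCF4-AM loading, in HCT-116 cells exposed 16 h at 37 C to compounds pinned at 217-fold dilution. Increases relative to DMSO baseline scored.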

Experiment [8] shares this target. In words: TOX21_p53_BLA_p4_ratio: Tox21 HCT-116 p53 Agonism Beta-lactamase Assay, Ratio, Phase 4 (AID 2283601). In a few lines:
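Signal is the blue/green (460nm/530nm) ratio of cleaved versus uncleaved CCF4-AM substrate, read after 2 h substrate loading. Cells were HCT116 carrying the p53-responsive beta-lactamase reporter, dosed 16 h at 37C, 5% CO2; CellTiter-Glo measured in parallel.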

A short description of experiment [9]: TOX21_p53_BLA_p5_viability: Viability Assessment in the Tox21 HCT-116 p53 Agonism Beta-lactamase Assay, Phase 5 (AID 2283600). In a few lines:
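Counter-readout for cytotoxicity: ATP-dependent luminescence from CellTiter-Glo, read in the beta-lactamase wells after 30 min at RT, following a 16 h compound exposure at 37C.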

Chain of Cellular tumor antigen p53 (Homo sapiens) (P04637 whole entry, looked up): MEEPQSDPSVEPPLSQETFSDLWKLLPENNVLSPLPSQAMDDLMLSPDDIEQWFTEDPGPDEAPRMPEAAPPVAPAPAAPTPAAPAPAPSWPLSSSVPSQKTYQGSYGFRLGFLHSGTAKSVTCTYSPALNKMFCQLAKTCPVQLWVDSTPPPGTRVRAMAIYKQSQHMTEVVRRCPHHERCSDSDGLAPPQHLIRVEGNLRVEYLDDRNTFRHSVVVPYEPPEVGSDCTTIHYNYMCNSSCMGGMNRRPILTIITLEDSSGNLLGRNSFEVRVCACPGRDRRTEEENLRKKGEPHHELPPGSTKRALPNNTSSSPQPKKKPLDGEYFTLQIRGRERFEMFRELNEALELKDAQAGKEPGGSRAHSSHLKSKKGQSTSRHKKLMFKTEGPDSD

As for `C[Si](C)(CCCN)O[Si](C)(C)CCCN`, the compound was classed as inactive in experiment [1], in experiment [2], in experiment [3], in experiment [4], in experiment [5] and in [6]. In addition, the outcome in [7] and in experiment [8] was inactive.
Regarding `O=[N+]([O-])C1(Br)COCOC1`, the compound was called inactive in experiment [1], in experiment [2], in experiment [3], in experiment [4], in [5] and in experiment [6]. The result in experiment [7] and in [8] was inactive.
`NC(=O)c1ccccc1O`: the compound was classed as inactive in experiment [1], in [2], in experiment [3], in experiment [4], in [5] and in experiment [9]. Moreover, the result in [8] was inactive.
Turning to `Cn1c([N+](=O)[O-])cnc1COC(N)=O`, the compound was classed as inactive in experiment [1], in experiment [2], in experiment [3], in experiment [4], in experiment [5] and in experiment [6]. In addition, the outcome in experiment [7], in experiment [9] and in experiment [8] was inactive.
Consider `Cc1cccc(C(=O)O)c1`, for which the compound was classed as inactive in experiment [1], in experiment [2], in [3], in experiment [4], in [5] and in [7]. Besides, the outcome in experiment [8] was inactive.
Turning to `C=C[C@](C)(O)CC[C@@H]1[C@@]2(C)CCCC(C)(C)[C@@H]2CC[C@@]1(C)O`, the half-maximal activity concentration (AC50) (as a rule, the midpoint of the concentration-response curve, whichever way the signal moves) in experiment [1] is 119 µM (active); in [2], 47.1 µM (active); in experiment [3], 86 µM (active); in experiment [4] it was 64.6 µM (active); in experiment [5], 85.2 µM (active); in [7] it was 87.1 µM (active). Further, the AC50 in [9] is 67.5 µM (active). For the same compound, the result in experiment [8] was inactive.
`CC(=O)[C@@]1(O)CC[C@H]2[C@@H]3C[C@H](C)C4=CC(=O)C=C[C@]4(C)[C@@]3(F)[C@@H](O)C[C@@]21C`: the result in experiment [1], in experiment [2], in experiment [3], in experiment [4], in [5] and in [6] was inactive. For the same compound, the outcome in experiment [7] and in [8] was inactive.
As to `CCC(C)C=O` (configuration not stated), the compound was called inactive in experiment [1], in experiment [2], in experiment [3], in [4], in experiment [5] and in experiment [6]. The compound was classed as inactive in experiment [9] and in experiment [8].
As to `Cc1cc(C)c(C)c(C)c1`, the compound was classed as inactive in experiment [1], in experiment [2], in [3], in experiment [4], in [5] and in [6]. The result in experiment [7] and in experiment [8] was inactive.
With `C=CC(C)(C)C`, the outcome in experiment [1], in experiment [2], in [3], in [4], in experiment [5] and in experiment [7] was inactive. Besides, the compound was classed as inactive in experiment [9] and in [8].
`C=C[Si](C)(C)O[Si](C)(C)C=C`: the compound was called inactive in [1], in experiment [2], in experiment [3] and in [5].
As for `CC(=O)OC(C)C`, the compound was classed as inactive in [1], in experiment [2], in [3], in experiment [4], in experiment [5] and in experiment [7]. The result in [9] and in [8] was inactive.
For `CCCCCCCCCCOS(=O)(=O)O`, the compound was classed as inactive in experiment [1], in experiment [2], in experiment [3], in [4], in experiment [6] and in experiment [7].
For `CCCNC(=O)NS(=O)(=O)c1ccc(Cl)cc1`, the call in experiment [1], in [2], in experiment [3], in [4], in [5] and in experiment [6] was inactive. The result in [7], in [9] and in experiment [8] was inactive.
For the compound `Cc1c(C)c([N+](=O)[O-])c(C(C)(C)C)c([N+](=O)[O-])c1C`, the result in [1], in experiment [2], in experiment [3], in experiment [4], in experiment [6] and in experiment [7] was inactive.
As to `C=CC(=O)NC(C)(C)CS(=O)(=O)O`, the call in experiment [1], in experiment [2], in experiment [3], in experiment [4], in [5] and in experiment [6] was inactive. For the same compound, the result in experiment [7], in experiment [9] and in experiment [8] was inactive.
Turning to `CCCC(=O)OCc1ccccc1`, the call in experiment [1], in [2], in [3], in experiment [4], in experiment [5] and in experiment [9] was inactive. Further, in experiment [8], the outcome was inactive.
With `CCCCCCCCCCCSCC(=O)O`, the compound was called inactive in experiment [1], in experiment [4] and in [5]. Besides, the AC50 in experiment [2] is 62 µM (active); in [3], 83.3 µM (active); in experiment [6] it was 84 µM (active); in [7] it was 83.5 µM (active); in [9], 74 µM (active); in experiment [8], 86.7 µM (active).
In the case of `CC(C)c1ccc2c(c1)CC[C@H]1[C@](C)(CN)CCC[C@]21C`, the AC50 was 9.98 µM (active) in experiment [1]; 42.6 µM (active) in experiment [2]; 47.1 µM (active) in experiment [3]; 32.3 µM (active) in [4]; 72.5 µM (active) in experiment [5]; 49.6 µM (active) in experiment [6]. Further, the values for the AC50 in [9] and in experiment [8] were 63.5 µM (active) and 85.8 µM (active), respectively.
Consider `O=C1c2ccccc2C(=O)C1c1nc2ccccc2c(Br)c1O`, for which the compound was classed as inactive in [1], in experiment [2], in experiment [3], in experiment [4], in experiment [6] and in [9]. In addition, in experiment [8], the outcome was inactive.
